Bioassay records from PubChem BioAssay.
Rows were chosen to be rich in hits. Some 8% of all compounds tested hit in one or more screens of this group.
TSHR antagonist: antagonists of human thyroid stimulating hormone receptor | 0.2% of 330,000 active | TSHR-expressing cells, TSH-stimulated cAMP HTRF, 2 h; hits give low values | activity change, negative = inhibition, % at 11.5 µM | P16473;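 active means activity change below a set negative limit, meaning inhibition stronger than a set level, cut at about -70% in these data; inconclusive means activity change between two set negative limits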
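Antagonism was scored as loss of TSH-driven cAMP in TSHR cells, stimulated with 4nM TSH (EC80) for 2 hours at 37 deg C and detected by homogeneous HTRF competition immunoassay.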
VP16 counter: counter-screen for ROR gamma inhibitors: Gal4-VP16 reporter; Drosophila S2 Gal4-VP16 UAS-luciferase, luminescence, 20 h; Potency, µM (highest dose often 53.6 µM), inactives show at the highest dose activity, negative = inhibition, hits mostly inhibitors; 3.5% of 310,000 active; AID 2546;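 further: Gal4-VP16 expression switched on by copper sulfate through the metallothionein promoter; potency means the concentration at half of the fitted maximal effect; nearly all actives have a fitted effect of over 50% in size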
FBPA coupling cs: inhibits coupling enzyme system, counter-screen for aldolase hits; activity change, negative = inhibition, % at 58.2 µM, hits read low; 0.67% of 290,000 active; AID 2472; coupling enzyme system counterscreen, AmpLite Red fluorescence; in the data active means activity change below about -30%
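Coupling enzymes only (glyceraldehyde-3-phosphate) + compound, at 57.5 uM final, 10 min RT; add substrate/coupling/AmpLite Red mix, 20 min RT; fluorescence ex 525/em 598 nm. Actives flag coupling-system interference.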
ELG1 repair inh: inhibitors of ELG1-dependent DNA repair in HEK293T cells; HEK293T ELG1-luciferase reporter, luminescence, 16 h; DNA damage induced by 5-fluorouridine; Potency, µM (series often up to 46.1 µM), without a hit: at the top dose activity change, negative = inhibition, hits mostly inhibitors; 2.3% of 330,000 active; further: potency means the concentration at half of the fitted maximal effect; nearly all actives have a fitted effect of over 55% in size
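5-Fluorouridine DNA damage + compound/DMSO, 2,000 cells/well, 16 h, 37 °C/5% CO2. ONE-Glo, 30 min RT, luminescence. Readout = decrease in reporter signal.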
RORg inh: inhibitors of mouse ROR gamma transcriptional activity; P51450; Drosophila S2 Gal4-RORgamma UAS-luciferase reporter, 20 h; Potency, µM (doses to about 53.6 µM), inactives show top-dose activity change, negative = inhibition, usual class: inhibitors; 5.4% of 310,000 active; further: potency means the concentration at half of the fitted maximal effect; nearly all actives have a fitted effect of over 60% in size
Target sequence (P51450 whole entry, looked up, the tested form may be a part): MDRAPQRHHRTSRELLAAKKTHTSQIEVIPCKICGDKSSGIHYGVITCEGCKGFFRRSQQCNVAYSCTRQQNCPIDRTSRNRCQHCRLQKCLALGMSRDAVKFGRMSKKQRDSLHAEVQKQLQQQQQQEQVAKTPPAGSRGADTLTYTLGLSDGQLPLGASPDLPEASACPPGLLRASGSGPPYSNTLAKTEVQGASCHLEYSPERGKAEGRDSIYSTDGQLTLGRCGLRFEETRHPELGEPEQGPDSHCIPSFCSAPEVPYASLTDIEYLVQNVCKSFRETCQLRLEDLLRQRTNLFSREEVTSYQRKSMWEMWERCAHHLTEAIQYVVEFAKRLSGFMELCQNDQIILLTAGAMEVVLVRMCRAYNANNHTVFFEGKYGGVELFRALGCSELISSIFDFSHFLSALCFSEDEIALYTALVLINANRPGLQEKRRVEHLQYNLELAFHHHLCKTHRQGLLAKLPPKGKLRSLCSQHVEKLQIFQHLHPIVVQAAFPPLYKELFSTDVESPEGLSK
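Read-out: Photinus luciferase luminescence; inhibitors lower reporter signal. Insect Schneider cells with Gal4-ROR gamma fusion under metallothionein promoter, UAS reporter; 700 uM final copper sulfate induction, 20 hr, ambient temperature.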
* marks the source's active call; other numbers are inactive results; u = inconclusive; x = not tested or not shown; [ ] = dose if it differs, or a comment. Unless noted, the call rests on the fitted dose curve; in most records, active means well fitted curve in the direction sought with a large enough effect; inconclusive means small, poorly fitted or top-dose-only effect, or another doubt; inactive means no such curve, though single readings can be large; an effect the other way counts as inactive or inconclusive. On the % scale 0 is the no-effect control and ±100 the full control effect.

SMILES | TSHR antagonist | VP16 counter | FBPA coupling cs | ELG1 repair inh | RORg inh
CCC(=O)N1N=C(c2cccs2)CC1c1ccc(C)cc1 (stereo not drawn) | -3 | 4% | 0 | 9% | 5%
Cc1ccc(C(=O)N/N=C\c2ccc[nH]2)cc1[N+](=O)[O-] | x | u | -2 | 2% | 2µM*
Cc1ccc(-c2csc(NC(=O)c3ccc(Br)cc3)c2C(=O)O)cc1 | -14 | -4% | -30* | u | 7%
COc1ccc(OC)c(S(=O)(=O)N2CCN(c3ccccc3OC)CC2)c1 | -11 | 2% | 1 | -10% | -22%
COc1ccccc1NS(=O)(=O)c1cccc(C(=O)NNC(=O)C(C)NC(=O)c2ccco2)c1 (stereo not drawn) | x | x | x | 8% | x
COc1ccc(-c2noc(C3CCCN(C(=O)c4ccccc4)C3)n2)cc1 (stereo not drawn) | -6 | -1% | 0 | -20% | 40%
CC(=O)N1CCC2(CC1)CN(Cc1ccccc1)C2 | x | -17% | 0 | x | 3%
COc1ccc(-c2[nH]ncc2-c2csc(C)n2)c(O)c1 | 10 | u | -3 | 1% | -43%
Cc1c(C(=O)O)cccc1-c1ccc(/C=N/Nc2ccc(Br)cc2)o1 | -22 | -8% | -4 | u | 31%
CCOc1ccc(/C=C2\NC(=S)NC2=O)cc1 | -7 | u | 5 | -8% | u
CCCC(=O)Nc1ccc2oc(-c3ccncc3)nc2c1 | -7 | -9% | 1 | 4% | 5%
O=C(NCCCCNCCCNC(=O)c1ccccc1)c1ccccc1 | 0 | x | x | 4% | x
CNC(=O)NC(=O)C(C)OC(=O)CCCc1nc2ccccc2s1 (stereo not drawn) | 8 | -23% | 3 | 10% | -34%
CC1Cc2ccccc2N1C(=O)COC(=O)c1ccc(N(C)C)cc1 (stereo not drawn) | 16 | x | x | u | x
O=S(=O)(Cc1ccccc1)c1nnnn1C1CCCCC1 | x | -2% | -1 | x | 1%
Cc1ccc(C(=O)N2CCN(CCNC(=O)C(=O)Nc3ccc(Cl)cc3)CC2)cc1 | -16 | x | 1 | u | x
CSCC[C@H](NC(=O)N1CCn2c1nc1ccccc12)C(=O)NCC1CCCO1 (stereo partly drawn) | -3 | -1% | x | 17% | 4%
Cc1cc(C)n(-c2nnc(NC(C)(C)C)nn2)n1 | -1 | -4% | -5 | u | -7%
S=c1[nH]nc(-c2cccs2)n1Cc1ccccc1 | -9 | u | 1 | 4% | 2.8µM*
CCOc1cc(/C=C2\C(=O)N(CCc3ccc(OC)c(OC)c3)C(C)=C2C(=O)OC)ccc1O | 2 | u | -16 | 1.6µM* | u
Cn1c(/C(C#N)=C(\O)c2cc(Cl)sc2Cl)nc2ccccc21 | 7 | 4.5µM* | x | 5% | 4.5µM*
C=CCOc1ccc(/C=N/NC(=O)c2c(C)nc3ccc(Cl)cn23)cc1 | -6 | 10µM* | -5 | 0% | 2.2µM*
O=S(=O)(Nc1ncccn1)c1ccc(NC(=S)Nc2cccc(Cl)c2)cc1 | -6 | u | 2 | -24% | 11µM*
CCC1CCCCN1C(=S)NC1CCCCC1 (stereo not drawn) | 1 | u | 0 | 8% | 10µM*
Cc1ccccc1C(=O)NCCNC(=O)c1cnccn1 | -4 | 3% | 0 | 10% | -11%
SMILES | TSHR antagonist | VP16 counter | FBPA coupling cs | ELG1 repair inh | RORg inh
Fc1ccc(NC(=S)N2N=CCC2c2ccccc2)cc1 (stereo not drawn) | 5 | 7.9µM* | -7 | u | 3.5µM*
Cc1ccc(/C(C#N)=C\c2ccc(N3CCOCC3)o2)cc1 | 13 | 2%[0.365 µM] | -25 | u | 1.8µM*
CC(=O)NCCn1c(SCC#N)nc2ccccc2c1=O | 12 | 4% | 0 | -1% | 0.22µM*
Cc1c(C(=O)NCCN(C)C)oc2ccc(S(=O)(=O)N3CCC4(CC3)OCCO4)cc12 | 10 | -20% | 0 | 15% | -4%
CC(=O)Nc1c2c(nn1-c1ccc(F)cc1)CSC2 | 22 | -7% | 0 | -4% | 2%
O=C(N/N=C/C=C/c1ccco1)c1cccnc1 | -3 | 12% | -18 | 0% | -7%
Cc1ccc(NC(=O)c2oc3ccc(S(=O)(=O)N4CCC5(CC4)OCCO5)cc3c2C)cc1C | -8 | -9% | -1 | 6.5µM* | 34%
O=C(NC(=S)Nc1ccc2c(c1)OCCO2)c1ccccc1 | -10 | u | 3 | u | 4µM*
c1csc(CNc2ccnc(-c3ccoc3)n2)c1 | x | 12% | -3 | x | u
COc1ccc(Cl)cc1NC(=O)CNC(c1ccccc1)c1ccccc1 | -12 | 2.5µM* | -5 | -18% | u
O=c1c2ccc(Cl)cc2[nH]c(=S)n1CCCN1CCOCC1 | 1 | u | -1 | 9% | 7.9µM*
CCn1cc(C(=O)NC2CCCc3c2cnn3-c2cccc(C)c2C)cn1 (stereo not drawn) | -26 | 1.3µM* | x | u | -7%
O=C(Nc1nnc(CCc2ccccc2)s1)c1cccc(F)c1 | -10 | -17% | 0 | u | 18µM*
COc1cccc(C(=O)N/N=C/C(Br)=C/c2ccccc2)c1 | 4 | u | -6 | 5% | u
COc1ccccc1/C=C/C=N/n1c(-c2ccncc2)n[nH]c1=S | -10 | u | 4 | 0% | u
COc1ccc(NS(=O)(=O)c2ccc(-c3n[nH]c(=S)n3Cc3ccccc3)cc2)cc1 | -18 | -1% | -2 | 1% | -41%
COc1ccccc1CN1CC2(CCN(S(C)(=O)=O)CC2)C1 | x | 0% | -3 | x | -9%
CN(C)S(=O)(=O)c1cccc(NC(=S)Nc2cc(Cl)cc(Cl)c2)c1 | -10 | -2% | 0 | u | 31%
COc1ccc(N2CC(C(=O)Nc3ccncc3)CC2=O)cc1 (stereo not drawn) | 3 | 1% | 0 | 20% | -3%
CNC(=S)N/N=C(\C)c1ccc2c(c1)OCO2 | 3 | u | 3 | u | 7.1µM*
CCCn1c(O)c(N=NC(=O)c2ccco2)c2ccccc21 | -3 | u | -2 | u | u
C=CCn1c(-c2ccccc2[N+](=O)[O-])n[nH]c1=S | 13 | u | 0 | -1% | 3.2µM*
CC(C#Cc1ccc2c(c1)COc1c3ccccc3nn1-2)OC(C)(C)C (stereo not drawn) | -9 | x | x | u | x
CC(=O)O[C@@H]1[C@@H](O)CN[C@@H]1Cc1ccccc1 | x | 0.28µM* | -1 | x | 0.5µM*
COc1ccc(C(=O)NCC23C=CC(O2)C2C(=O)N(Cc4ccccc4)C(=O)C23)cc1 (stereo not drawn) | -16 | 4% | 0 | 16µM* | -122%
O=C(NCCNC(=O)c1ccc(Cl)cc1Cl)c1ccco1 | -7 | 4% | 0 | 3% | 37%
CCCCCC(=O)Nc1nc2ccccc2[nH]1 | -11 | u | 1 | u | 6.3µM*
